Experimental data from PubChem BioAssay AID504444 (National Center for Advancing Translational Sciences (NCATS), 2011).
Among all 360,000 compounds or so, about 7,500 (2.1%) were called active. Not shown: some 20% with an inconclusive outcome. Many of the other results were omitted from the sample, so actives are more common in it than they were. Values without a mark were called inactive. The call rests on the fitted dose curve; in most records, active means well fitted inhibition curve with a large enough effect; inconclusive means small, poorly fitted or top-dose-only effect, or effect the other way; inactive means flat fitted curve, though single readings scatter.

Experiment: Nrf2 qHTS screen for inhibitors; further: nearly all actives have a fitted effect of over 60% in size
Details: A549 ARE-Fluc reporter, luciferase luminescence, 18-24 h; series mostly up to 46 µM; activity change, negative = inhibition: at the top concentration
Description: NIH Molecular Libraries Probe Production Network [MLPCN]
NIH Chemical Genomics Center [NCGC]
Assay Provider: Shyam Biswal, Johns Hopkins University
Nrf2 is a transcription factor that maintains cellular redox homoestasis and protects cells from xenobiotics. Nrf2 binds to the antioxidant response element (ARE) to induce gene expression of a broad spectrum of genes that encode for antioxidants. […] Finding a small molecule that act as an inhibitor of Nrf2 function would represent a novel therapeutic target that could lead to improvement in survival of patients undergoing chemo- and/or radio- therapy.
This is the Nrf2 activity measured in the luminescent read.
1. Shibata, T., et al., Genetic Alteration of Keap1 Confers Constitutive Nrf2 Activation and Resistance to Chemotherapy in Gallbladder Cancer. Gastroenterology, 2008.
2. Sjoblom, T., et al., The consensus coding sequences of human breast and colorectal cancers. Science, 2006. 314(5797): p. 268-74.
NCGC Assay Protocol Summary:
A concentration-response assay was performed with A549 ARE_Fluc cells which are suspended in 5% FBS OPTI-MEM. Five uL were dispensed into 1536-well white TC-treated plate using the Kalypsys dispenser to achieve a density of 5000 cells/well in all columns except column 1. The plate is incubated at 37deg C at 5% CO2 for 2 hours before 23 nL of compounds are added with the Kalypsys pin tool equipped with a 1,536-pin array containing 10-nL slotted pins (FP1S10, 0.457-mm diameter, 50.8 mm long; V&P Scientific). The control compounds Budesonide and Staurosporine are both added at a concentration of 2mM and Budesonide is also added as a 1:10 titration, starting at 200uM, to achieve dose-response. After an 18-24 hour incubation at 37deg C at 5% CO2, 5ul of medium is added to column 1. Afterwards 1ul of 5x of CellTiter-Fluor (Promega) is added to every well. The plate is then incubated at 37deg C at 5% CO2 for 30 minutes before they are read on the ViewLux (Perkin Elmer) for a fluorescent read Ex=405(10)/Em=525(10) for a 3 second exposure, 2x binning, and high gain. Then 3 uL of 3x BugLite is dispensed into all wells and the plate is incubated at ambient room temperature for 15 minutes. Afterwards another ViewLux read is performed using the clear filter to get a luminescent read with the settings of 40 second exposure, 2x binning, and high gain. Cytotoxicity is assessed through the first fluorescent read and then biochemical activity against Nrf2 is measured in the luminescent read.
On the % scale 0 is the no-effect control and ±100 the full control effect; potency means the concentration at half of the fitted maximal effect.

Point of comparison: `Cc1ccc(O)c(NC(=O)CCS(=O)(=O)c2nc(-c3ccc4c(c3)OCO4)cc(C(F)(F)F)n2)c1`, activity change, negative = inhibition 8.08% [at 9.27 µM]. Against it:
- O=c1c2ccccc2n(Cc2cccc(Cl)c2)c(=O)n1Cc1ccccc1 — lower, -5.53% [at 9.27 µM]

Point of comparison: `CCCCCCC1(C)NC(c2ccc3c(c2)OCO3)=CC(c2ccccc2O)N1` (stereo not drawn), “activity change, negative = inhibition” value 2.14%. Against it:
- CC1CCCCN1CC(=O)N1CCCc2c1c(=O)oc1ccc(OCc3ccccc3)cc21 (stereo not drawn) — lower, -15.1%
- Cc1ccc(-c2cc(C(=O)Oc3ccccc3Cl)no2)cc1C — higher, 12.8%
- Cc1ccc(CNc2ncnc3cc(-c4ccc5c(c4)OCO5)ccc23)o1 — higher, 4.57%
- Cc1cccc(NC(=O)c2ccc(COc3ccccc3[N+](=O)[O-])o2)n1 — lower, -18.1%
- O=C(O)c1ccc(NC(=O)c2ccc(COc3ccc(Cl)cc3)o2)cc1 — higher, 29.2%
- CCc1nn(CC(=O)Nc2cc(C)cc(C)c2)c(=O)c2cc3sccc3n12 — higher, 9.2%
- CCc1nc2nc(C)cc(Nc3ccc(F)c(Cl)c3)n2n1 — lower, -13.4%
- Cc1ccc(CNC(=O)Cn2cnc3c(NCc4ccccc4)ncnc32)o1 — lower, -7.86%
- Cc1cccc(NC(=O)Cn2cc(S(=O)(=O)Cc3ccccc3Cl)c3ccccc32)c1 — lower, -4.12%
- O=C(O)CC/C(=N\NC(=O)c1ccc(F)cc1)c1ccc(Br)cc1 — higher, 7.74%
- CCN(C(=O)c1ccc(Br)cc1)c1ccccc1 — lower, -12.2%
- COC(=O)[C@]1(Cc2ccccc2)N[C@H](CN(C)S(=O)(=O)c2ccc(OC(F)(F)F)cc2)[C@@H]2C(=O)N(C)C(=O)[C@@H]21 — lower, -14.7%
- CCCN(CCC)CCCNC(=O)Cn1ncc2c3ccccc3n(Cc3ccccc3)c2c1=O — higher, 13.4%
- Cc1cccc(S(=O)(=O)c2cn(Cc3ccccc3)c3cc(N4CCOCC4)c(F)cc3c2=O)c1 — lower, -18.8%
- Cc1ccc(S(=O)(=O)c2cn(Cc3ccccc3)c3cc(N4CCCC4)c(F)cc3c2=O)c(C)c1 — lower, -14.6%
- N#CC1=C(N)Oc2cc(N)ccc2C1c1ccccc1 (stereo not drawn) — lower, -15.3%
- CN(C)Cc1cn(-c2ccccc2)nc1-c1ccccc1 — lower, -3.78%
- O=C(N[C@H]1C/C=C\C(c2ccc(F)cc2)N(Cc2ccccc2)C(=O)C1)OCC1c2ccccc2-c2ccccc21 (stereo partly drawn) — higher, 4.03%
- CC(C)N(C(=O)CSc1nc(COc2ccccc2)nc2ccccc12)C(C)C — lower, -10.9%
- CCc1c(SCCC(=O)O)nc2ccccc2c1C — lower, -7.59%
- NC(=O)C1(Nc2ccc(-c3ccccc3)cc2)CCCC1 — higher, 8.22%
- O=C1CCCC2=C1[C@@]1(CCC(c3ccccc3)C1)N=C(Nc1nc3ccccc3o1)N2 (stereo partly drawn) — lower, -25.3%
- CCOC(=O)c1cnc(SCc2nc(N)nc(Nc3ccc(OC)cc3)n2)nc1N — lower, -25.3%
- CCOC(=O)c1cnc(SCC(=O)NCc2ccco2)nc1N — lower, -21.5%
- COc1ccc(-c2cn3c(n2)sc2cc(C(=O)Nc4ccc(F)cc4)ccc23)cc1 — lower, -5.23%
- CC1=C(C(=O)NC2CC(C)(C)Cc3c2cnn3-c2ccc(C)cc2)OCCO1 (stereo not drawn) — lower, -24%
- Cc1ccc(-c2csc(NC(=O)c3cnccn3)n2)cc1C — higher, 15.5%
- Cc1ccc(C(=O)NCCNC(=O)c2cnccn2)cc1 — higher, 4.7%
- CC(=O)NCC(=O)NC1CCCc2c1cnn2-c1ccccc1F (stereo not drawn) — higher, 19.1%
- COc1ccc(C(=O)NC2CC(C)(C)Cc3c2cnn3-c2ccccc2C)o1 (stereo not drawn) — higher, 13.2%
- Cc1cccc(-n2nc3c(c2NC(=O)c2ccc(Br)o2)CSC3)c1C — lower, -10.6%
- COc1cc(CNCCSc2nnnn2C)ccc1OCc1ccc(Cl)cc1Cl — lower, -13.7%
- COc1ccc(CNC(=O)CS(=O)Cc2nc(-c3cccc(C)c3)oc2C)cc1 (stereo not drawn) — lower, -4.99%
- Cc1ccc(OCCSc2nc(C)c(Cc3ccccc3)c(=O)[nH]2)cc1 — higher, 7.59%
- CCOC(=O)[C@H]1[C@H]2COc3ccc(Br)cc3[C@@H]2N2C(=O)CN(C)C(=O)[C@@]12C — lower, -13.2%

With `CC1=C(c2ccc(C)c(C)c2)S(=O)(=O)NC1=NCc1ccccc1Cl` the Potency was 23.1 µM (active).
In the case of `O=C(Nc1ccn(Cc2ccccc2F)n1)c1ccc(COc2ccc(Cl)cc2Cl)o1`, the Potency is reported as 25.9 µM (active).
For `CC1CC2=C(CC1/C=N/NC(N)=S)C(C)(C)CCC2` (stereo not drawn), the Potency was 23.1 µM (active).
In the case of `O/N=C(\C[n+]1ccccc1)c1ccc(Br)cc1`, the Potency is reported as 3.66 µM (active).
In the case of `Cc1ccc(S(=O)(=O)N2C[C@@H]3CCCC[C@@H]3[C@@H](C)[C@H]2c2cn(Cc3ccccc3)c3ccc(F)cc23)cc1`, the Potency is reported as 2.91 µM (active).
With `O=C(O)CSc1nccc2ccccc12` the Potency was 16.4 µM (active).
With `CCOC(=O)c1cnc(SCC(=O)Nc2cccc(OC)c2)nc1N` the Potency was 25.9 µM (active).
For `Cn1nccc1C(=O)NC1CCCc2c1cnn2-c1ccc(F)cc1F` (stereo not drawn), the Potency was 0.184 µM (active).
For `Cc1ccc(-n2ncc3c2CCCC3NC(=O)c2cnccn2)cc1C` (stereo not drawn), the Potency was 20.6 µM (active).
With `Cc1cc(C(=O)NC2CCCc3c2cnn3-c2cccc(C)c2C)c(C)o1` (stereo not drawn) the Potency was 3.66 µM (active).
